Bioassay records from PubChem.
Rows were chosen to be rich in hits. Some 4.1% of all compounds tested hit in one or more screens of this group.
LEDGF integ inh: blockers of LEDGF/p75-dependent integrase strand transfer – biochemical, TR-FRET, high throughput, primary screen. AID 743269, 2014. HIV-1 integrase (with human LEDGF/p75). inhibition, % at 3.7 µM. 0.64% of 370,000 active. TR-FRET IN-LEDGF/p75 DNA integration, Eu/Cy5;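 active = inhibition above the screen-wide mean plus 3 SD, cut at about 13% in these data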;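 note: signal is the Cy5 over europium emission ratio at 671 and 618 nm; 0% = plate median of compound wells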
MBD2 inh: inhibitors of MBD2 binding to methylated DNA, primary screen, biochemical, TR-FRET, DNA-binding domain, human | MBD2 binding to methylated oligonucleotide | inhibition, % at 4.4 µM | 0.31% of 370,000 active; in the data active = inhibition above about 13%
Target sequence (Q9UBB5 whole entry, looked up, the tested form may be a part): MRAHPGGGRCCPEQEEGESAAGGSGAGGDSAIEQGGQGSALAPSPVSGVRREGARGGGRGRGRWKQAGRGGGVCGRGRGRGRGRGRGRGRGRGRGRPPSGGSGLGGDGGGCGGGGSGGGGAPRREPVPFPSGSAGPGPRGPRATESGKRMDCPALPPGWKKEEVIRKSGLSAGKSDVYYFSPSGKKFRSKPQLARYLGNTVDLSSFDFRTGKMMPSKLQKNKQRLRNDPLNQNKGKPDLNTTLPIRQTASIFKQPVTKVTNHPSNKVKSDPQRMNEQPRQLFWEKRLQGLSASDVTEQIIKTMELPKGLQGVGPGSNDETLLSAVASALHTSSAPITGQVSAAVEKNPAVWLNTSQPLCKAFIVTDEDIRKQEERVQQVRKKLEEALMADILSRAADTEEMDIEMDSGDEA
rCAG RNA binder: binders of r(CAG) RNA repeats, primary screen, biochemical, fluorescence | r(CAG) RNA repeat, TO-PRO-1 dye displacement fluorescence | inhibition, % at 3 µM | 1.3% of 370,000 active | AID 651821, 2012;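 active = inhibition above the plate cutoff, the mean of all test compounds on that plate plus 3 SD, cut at about 35% in these data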;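 note: 0% = DMSO alone and 100% = 100 µM mitoxantrone as full dye displacement; higher means more dye released from RNA so lower well fluorescence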
UHRF1 MBD2 ctr: UHRF1 methylated DNA binding inhibitors, primary screen, counter-screen for MBD2 inhibitor project, biochemical, TR-FRET, human UHRF1, single concentration; UHRF1 binding to methylated oligo; inhibition, % at 4.4 µM; 0.75% of 370,000 active; AID 687016, 2013; in the data active = inhibition above about 21%;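 note: UHRF1 SRA domain binding a hemimethylated CpG hairpin DNA probe; 0% = median of test compound wells and 100% = reference inhibitor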
PRMT1 inh: PRMT1 methyltransferase inhibitors, primary screen, biochemical, fluorescence polarization; 1.3% of 370,000 active; recombinant PRMT1, activity-based probe fluorescence polarization; inhibition, % at 2.79 µM; Protein arginine N-methyltransferase 1 (Homo sapiens), Q99873;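 active = inhibition above about 21% made by adding two undisclosed values, limit read from the data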
ABHD5-PLIN5 inh: ABHD5-PLIN5 interaction inhibitors, primary screen, cell lysate, split luciferase complementation, luminescence. AID 602281, 2012. 0.78% of 360,000 active. inhibition, % at 4 µM. Perilipin-5 (Homo sapiens) + 1-acylglycerol-3-phosphate O-acyltransferase ABHD5 (Homo …. Split G. princeps luciferase complementation, 4 h;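 active = inhibition above the mean inhibition across every tested compound plus 3 SD, cut at about 22% in these data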;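 note: 0% = DMSO only wells and the 100% control is not disclosed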
IN multimer act: HIV-1 IN multimer formation enhancers, counter-screen for LEDGF/p75 integration inhibitor project, biochemical, TR-FRET. TR-FRET HIV-1 integrase multimerization. activation, % at 7.7 µM. shares compounds with LEDGF integ inh. 17% of 2,000 active; in the data active = activation above about 8.9%
TRFRET interf: TR-FRET optical interference artefacts, confirmation, artefact control for LEDGF/p75-dependent integration inhibitor project, biochemical, HIV-1 IN multimerization | 2,000 tested, under 10 active | TR-FRET optical interference counterscreen | inhibition, % at 7.7 µM | shares compounds with LEDGF integ inh | AID 1053135, 2014;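 active = inhibition above the mean over all tested compounds plus 3 SD, which no compound reached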;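 note: 0% = integrase with antibodies and DMSO and 100% = antibodies without integrase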
IN-LEDGF confirm: inhibitors of HIV-1 IN-LEDGF/p75 DNA integration, confirmation, biochemical, TR-FRET; shares compounds with LEDGF integ inh; TR-FRET LEDGF/p75-dependent HIV-1 integration; inhibition, % at 3.7 µM; 36% of 2,000 active; in the data active = inhibition above about 14%
An asterisk follows results filed as active.

Results for Cc1cccc(NC(=O)CSc2nnc(-c3cccnc3)n2Cc2ccco2)c1C ?
LEDGF integ inh: -2.0; MBD2 inh: 4.3; rCAG RNA binder: 5.9; UHRF1 MBD2 ctr: -2.4; PRMT1 inh: 0.9

What do the screens show for `Cc1ccc(-n2c(Cc3cccs3)nnc2SCc2ccc(C#N)cc2)cc1`?
LEDGF integ inh: 0.7; MBD2 inh: -2.0; rCAG RNA binder: 0.8; UHRF1 MBD2 ctr: -1.8; PRMT1 inh: -3.4

What do the screens show for `CCOC(=O)[C@@]12CCCC=C1N(CCc1ccc(Cl)cc1)C(=O)[C@H]2CC(=O)NCC12CC3CC(CC(C3)C1)C2`?
LEDGF integ inh: 0.3; MBD2 inh: 5.7; rCAG RNA binder: 8.6; UHRF1 MBD2 ctr: 0.4; PRMT1 inh: 1.7

What do the screens show for `Cc1cccnc1NC(=O)C1CCN(S(=O)(=O)c2c(C)noc2/C=C/c2ccco2)CC1`?
LEDGF integ inh: 24.1*; MBD2 inh: 0.9; rCAG RNA binder: 8.5; UHRF1 MBD2 ctr: -1.8; PRMT1 inh: 3.1; ABHD5-PLIN5 inh: 6.4; IN multimer act: 0.5; TRFRET interf: -2.5; IN-LEDGF confirm: -11.2

Results for O=C(NCCCO)c1ccc(CSc2nc3ccccc3[nH]2)cc1 ?
LEDGF integ inh: 17.0*; MBD2 inh: 4.7; rCAG RNA binder: 0.7; UHRF1 MBD2 ctr: 1.1; PRMT1 inh: 2.1; ABHD5-PLIN5 inh: 5.0; IN multimer act: -0.1; TRFRET interf: 0.3; IN-LEDGF confirm: -4.6

Results for Oc1ccc(N=Nc2cccc(C(F)(F)F)c2)cc1C=Nc1ccc(N2CCOCC2)cc1 ?
LEDGF integ inh: 14.1*; MBD2 inh: -2.8; rCAG RNA binder: 2.9; UHRF1 MBD2 ctr: -3.9; PRMT1 inh: 1.2; ABHD5-PLIN5 inh: -14.3; IN multimer act: -0.9; TRFRET interf: 2.9; IN-LEDGF confirm: 14.1*

How did O=C(CCc1n[nH]c(=O)[nH]c1=O)N/N=C/c1ccco1 do in these assays?
LEDGF integ inh: 15.2*; MBD2 inh: 4.5; rCAG RNA binder: 1.4; UHRF1 MBD2 ctr: 8.4; PRMT1 inh: 1.2; ABHD5-PLIN5 inh: 5.0; IN multimer act: -0.8; TRFRET interf: 3.9; IN-LEDGF confirm: 5.4

How did O=C1N(CC[C@@H](O)c2ccccc2)CCC12CCC(c1ccccc1)CC2 (some centres undefined) do in these assays?
LEDGF integ inh: -0.3; MBD2 inh: -0.3; UHRF1 MBD2 ctr: 2.7; PRMT1 inh: -2.2

Results for Cc1cccnc1N=O ?
LEDGF integ inh: -2.3; MBD2 inh: 7.1; rCAG RNA binder: 1.3; UHRF1 MBD2 ctr: 13.5; PRMT1 inh: 6.3

How did Nc1nc2c(ncn2[C@@H]2O[C@H](C(=O)N[C@H](Cc3ccccc3)C(=O)NCc3ccc4c(c3)OCO4)[C@@H](O)[C@H]2O)c(=O)[nH]1 do in these assays?
LEDGF integ inh: -5.1; MBD2 inh: 0.2; rCAG RNA binder: 9.5; UHRF1 MBD2 ctr: -0.3; PRMT1 inh: 8.2

How did CCCC/C=C1/[C@@H](CC)N(Cc2ccc(OC)cc2OC)C2=N[C@@H](c3ccccc3)CC(=O)N21 do in these assays?
LEDGF integ inh: 4.2; MBD2 inh: -8.8; UHRF1 MBD2 ctr: 2.5; PRMT1 inh: -4.2

How did COC1=C(N)C(=O)c2nc(C)ccc2C1=O do in these assays?
LEDGF integ inh: 20.0*; MBD2 inh: -2.1; rCAG RNA binder: 7.5; UHRF1 MBD2 ctr: 8.8; PRMT1 inh: 5.0; ABHD5-PLIN5 inh: -48.3; IN multimer act: -0.4; TRFRET interf: 2.3; IN-LEDGF confirm: 44.4*

Results for COc1cc2c(c(OC)c1)C(c1cccc(OC)c1OC)CC(=O)N2 (centres undefined) ?
LEDGF integ inh: 16.9*; MBD2 inh: -0.6; rCAG RNA binder: 0.5; UHRF1 MBD2 ctr: -0.2; PRMT1 inh: 1.1; ABHD5-PLIN5 inh: 0.0; IN multimer act: -2.3; TRFRET interf: 11.7; IN-LEDGF confirm: -2.0

How did Cc1cc(Nc2ccc(C(=O)O)cc2)nc(N)n1 do in these assays?
LEDGF integ inh: -1.6; MBD2 inh: 2.6; rCAG RNA binder: -4.5; UHRF1 MBD2 ctr: -1.7; PRMT1 inh: 2.3; ABHD5-PLIN5 inh: 4.1

Results for COc1cc([N+](=O)[O-])ccc1NC(=O)CCCOc1ccccc1 ?
LEDGF integ inh: -2.0; MBD2 inh: 1.6; rCAG RNA binder: 0.4; UHRF1 MBD2 ctr: -4.1; PRMT1 inh: -0.9; ABHD5-PLIN5 inh: -3.5

Results for Cc1ccc(-c2nc(NCc3ccc(F)cc3)n(S(C)(=O)=O)n2)cc1 ?
LEDGF integ inh: 13.7*; MBD2 inh: -3.5; rCAG RNA binder: -2.2; UHRF1 MBD2 ctr: -0.1; PRMT1 inh: 1.7; ABHD5-PLIN5 inh: -2.2; IN multimer act: -0.9; TRFRET interf: 4.4; IN-LEDGF confirm: -4.7

Results for CCc1nnc(N/N=C/c2ccc(N3CCC(C)CC3)c([N+](=O)[O-])c2)n1N ?
LEDGF integ inh: 38.1*; MBD2 inh: -1.1; rCAG RNA binder: -0.1; UHRF1 MBD2 ctr: -6.2; PRMT1 inh: 1.3; ABHD5-PLIN5 inh: -18.0; IN multimer act: 2.4; TRFRET interf: -8.6; IN-LEDGF confirm: 0.4

Results for COc1ccccc1OS(=O)(=O)c1ccc(NC(C)=O)cc1 ?
LEDGF integ inh: -0.6; MBD2 inh: 1.6; rCAG RNA binder: -3.1; UHRF1 MBD2 ctr: -0.3; PRMT1 inh: -2.1; ABHD5-PLIN5 inh: 3.1

What do the screens show for `O=C(Cn1cnc([N+](=O)[O-])n1)c1ccc(O)c(O)c1`?
LEDGF integ inh: 40.5*; MBD2 inh: 4.8; rCAG RNA binder: 5.2; UHRF1 MBD2 ctr: 14.0; PRMT1 inh: 10.6; ABHD5-PLIN5 inh: -0.5; IN multimer act: 9.9*; TRFRET interf: -35.3; IN-LEDGF confirm: 22.2*
